In the library only some 3.1% were active in any assay of this set; here they are far more common.
Casp6 inh – blocks human caspase-6 cleavage activity. P55212. purified caspase-6, Z-VEID-R110 cleavage fluorescence. inhibition, % at 12.5 µM. actives 0.53% (n = 350,000). AID 686996;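 active means mean inhibition across replicates at least about 35%, with every replicate also reaching that limit, limit read from the data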;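 further: 0% = median of neutral control wells and 100% = no fluorescence left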
Target sequence (P55212 24-179 limits assumed): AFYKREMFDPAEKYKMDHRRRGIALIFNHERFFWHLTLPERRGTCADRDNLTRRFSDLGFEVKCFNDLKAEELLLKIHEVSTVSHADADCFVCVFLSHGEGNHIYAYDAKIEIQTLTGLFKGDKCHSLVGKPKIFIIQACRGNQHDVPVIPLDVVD
Target sequence (P55212 194-293 limits assumed): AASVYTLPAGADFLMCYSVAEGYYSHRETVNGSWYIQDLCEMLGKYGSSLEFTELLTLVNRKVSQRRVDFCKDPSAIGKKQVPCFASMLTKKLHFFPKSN
ERAP1 inh – ERAP1 (human) enzyme inhibition | Q9NZ08 | recombinant ERAP1, Leu-AMC fluorescence, 60 min | inhibition, % at 10.7 µM | actives 0.15% (n = 340,000);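 active means mean replicate inhibition of at least 30%, or all replicates individually reaching that 30% level; inactive means mean below 30% and not every replicate reaching it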;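 further: 0% = neutral control wells and 100% = L-leucinethiol positive control wells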
FGF22 binding – shifts melting point of recombinant human FGF22. recombinant FGF22 thermal shift, SYPRO orange fluorescence; percent of sucrose octasulfate shift, DMSO zero. activity (Tm shift, normalised), % at 9.99 µM. Q9HCT0. actives 1.5% (n = 340,000);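 active means mean Tm shift, scaled 0 neutral to 100 positive control, at about 1.3% or above, every replicate too, limit read from the data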
SIRT5 block – blocks human SIRT5 desuccinylation of peptide. Purified SirT5, succinyl-peptide AMC, trypsin-coupled fluorescence. AID 652115. Q9NXA8. actives 1.1% (n = 330,000). inhibition, % at 15 µM; in the data active means inhibition above about 15%
Target sequence (Q9NXA8 whole entry, looked up): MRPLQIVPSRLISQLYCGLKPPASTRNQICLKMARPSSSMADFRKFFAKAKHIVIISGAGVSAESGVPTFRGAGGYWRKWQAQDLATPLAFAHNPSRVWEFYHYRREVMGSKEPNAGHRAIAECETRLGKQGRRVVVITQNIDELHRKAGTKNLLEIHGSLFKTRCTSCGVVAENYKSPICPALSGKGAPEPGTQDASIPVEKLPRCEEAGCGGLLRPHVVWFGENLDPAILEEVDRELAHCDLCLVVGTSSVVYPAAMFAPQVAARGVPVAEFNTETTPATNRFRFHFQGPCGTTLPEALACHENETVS
* marks the source's active call; other numbers are inactive results; · = no result shown.

SMILES | Casp6 inh | ERAP1 inh | FGF22 binding | SIRT5 block
O=C(NCC1CCCCC1)[C@H]1[C@H](CO)[C@H]2Cn3c(cccc3=O)[C@H]2N1Cc1ccccn1 | -3.5 | -0.9 | 0.3 | -0.1
O=C(Nc1ccccc1)N1CCCCN2[C@@H](CO)[C@@H](c3ccc(-c4ccncc4)cc3)[C@@H]2C1 | -2.0 | 0.5 | 0.3 | 2.0
CO[C@@H]1CN(C)C(=O)c2ccc(NS(=O)(=O)c3ccccc3F)cc2OC[C@H](C)NC[C@@H]1C | -2.2 | -1.4 | 0.0 | 8.0
O=C(COC(=O)c1ccc([N+](=O)[O-])s1)NCCc1ccccc1 | 99.2* | 2.7 | · | 2.0
O=S(=O)(c1ccc(OCC2CO2)cc1)c1ccc(OCC2CO2)cc1 (stereo not given) | 0.6 | 2.3 | 43.5* | -2.4
O=C(c1cc2nc(-c3ccccc3)cc(C(F)(F)F)n2n1)N1CCCC1 | 1.6 | · | -0.1 | 21.3*
COc1cc(Cl)c(C)cc1NC(=O)CCN1C(=O)NC(C)(C)C1=O | 0.0 | -1.1 | 43.2* | -1.3
O=C(NN=Cc1ccc(O)cc1)C(=O)NN=Cc1ccc(O)cc1 | 0.2 | 0.3 | 0.2 | 2.1
CCCCN1C(=O)CC(SC2CC(=O)N(CCCC)C2=O)C1=O (stereo not given) | 0.6 | -0.3 | 43.0* | ·
Cc1noc(C)c1NC(=O)N(C)C[C@H]1Oc2ccc(NC(=O)NC(C)C)cc2CC(=O)N([C@H](C)CO)C[C@H]1C | -1.1 | -1.1 | -0.2 | 20.9*
Nc1nc(-c2ccc(C(=O)O)cc2)cs1 | 4.1 | 1.9 | 0.3 | 38.3*
CN(C)C(=O)c1ccc(-c2ccc3c(c2)[C@H]2[C@H](CCN2C(=O)C2CC2)[C@H](CO)N3C)cc1 | -0.3 | 0.3 | 0.4 | -2.1
CSc1nnc2c(n1)OC(c1ccccn1)N(C(C)=O)c1ccccc1-2 (stereo not given) | -1.9 | -0.8 | 43.4* | 1.5
CCN(c1ccccc1)S(=O)(=O)c1cc2c(cc1C)N(C)CCO2 | -0.5 | 1.7 | 43.1* | -0.5
Cn1cnc(CCNC(=O)C[C@@H]2CC[C@H]3[C@@H](COC[C@@H](O)CN3C(=O)Nc3ccccc3)O2)c1 | -2.5 | 1.9 | 0.2 | -7.9
COc1ccccc1-c1csc(C(C)(O)c2ccccc2)n1 (stereo not given) | 10.3 | -2.8 | -0.6 | 16.0*
O=C(O)[C@H](Cc1ccccc1)N1C(=O)c2c(Cl)c(Cl)c(Cl)c(Cl)c2C1=O | 7.9 | 1.0 | 5.8* | -0.5
COc1ccc(S(=O)(=O)N(C)C[C@H]2OCCCC[C@@H](C)Oc3ccc(NS(=O)(=O)c4ccc(Cl)cc4)cc3C(=O)N([C@H](C)CO)C[C@H]2C)cc1 | -1.6 | 1.6 | -0.6 | 22.7*
CCCCC(CC)C(=O)Oc1ccc(O)c(C(C)(C)C)c1 (stereo not given) | -0.1 | 2.7 | · | 19.2*
COc1ccc(NC(=O)CN2C(=O)S/C(=C/c3cccn3-c3ccc(C(=O)O)cc3)C2=O)cc1 | 71.5* | -1.2 | 39.4 | 11.4
O=C(Nc1cccc(F)c1)c1ccc(-c2ccccc2C(F)(F)F)o1 | 2.9 | · | 0.1 | ·
Cc1ccc(S(=O)(=O)N(C)C[C@@H]2OCCCC[C@H](C)Oc3ccc(NC(=O)c4ccccc4)cc3C(=O)N([C@H](C)CO)C[C@H]2C)cc1 | -1.0 | -3.0 | 0.6 | -1.4
CO[C@@H]1CN(C)C(=O)c2cc(NC(=O)NC3CCCC3)ccc2OC[C@H](C)N(CC2CC2)C[C@@H]1C | 3.4 | -1.8 | · | 3.2
C[C@H](CO)N1C[C@H](C)[C@H](CN(C)C(=O)c2ccncc2)Oc2cc(C3=CCCCC3)ccc2S1(=O)=O | -2.1 | -0.7 | -0.1 | -1.6
Cc1c([N+](=O)[O-])cc(C(=O)NCc2ccc(F)cc2)cc1[N+](=O)[O-] | 0.6 | -1.9 | 0.0 | 111.4*
SMILES | Casp6 inh | ERAP1 inh | FGF22 binding | SIRT5 block
NCC[C@@H]1CC[C@@H](NC(=O)C2CCCCC2)[C@H](CO)O1 | -2.0 | 0.1 | -0.6 | 0.9
COc1ccc(CN(C)C[C@H]2Oc3ccc(NC(=O)NC(C)C)cc3C(=O)N([C@H](C)CO)C[C@@H]2C)cc1 | 1.3 | 1.2 | 1.0 | -0.2
Fc1cccc(CN2[C@@H]3CNC[C@H]2C3c2ccc(-c3ccncc3)cc2)c1 (stereo not given in full) | 2.9 | 0.4 | · | 3.2
C[C@H]1CN([C@@H](C)CO)S(=O)(=O)c2ccc(C3=CCCCC3)cc2O[C@H]1CN(C)C(=O)Nc1ccc2c(c1)OCO2 | -1.0 | -0.3 | 1.2 | 1.4
C=CCn1c(SCC(=O)Nc2ccccc2-c2ccccc2)nc2cc(C(=O)O)ccc2c1=O | 1.8 | 2.6 | 43.3* | -3.4
O=C(c1ccccc1)N1C[C@H]2[C@@H](c3ccccc31)[C@H](CO)N2S(=O)(=O)c1ccccc1 | 2.8 | 2.2 | -0.3 | -0.6
CC(C)CC#Cc1ccc([C@H]2[C@H](CO)N3C(=O)CN(S(=O)(=O)c4ccccc4)C[C@@H]23)cc1 | 1.0 | -1.4 | · | 5.0
CN(C)CCNc1cccc2sc3ccc(O)cc3c(=O)c12 | -8.5 | 5.9 | -0.3 | ·
C[C@@H]1CN([C@H](C)CO)C(=O)c2cc(N(C)C)ccc2O[C@@H](C)CCCCO[C@H]1CN(C)C(=O)Nc1cccc2ccccc12 | 2.3 | -0.2 | · | 0.2
O=c1c2ccc([N+](=O)[O-])cc2ncn1CCOc1ccc(Cl)cc1 | 0.4 | 0.4 | -0.2 | -1.0
COc1ccc(C2NC(c3ccc(OC)cc3OC)C(C)C(=O)C2C)c(OC)c1 (stereo not given) | 55.2* | -0.1 | 0.4 | -1.7
O=C(Cn1cnc2ccccc21)N/N=C/c1ccccc1 | 1.1 | 2.0 | 43.5* | 2.4
CC(C)N=C(Nc1cccnc1)c1ccccc1 | 38.9* | 0.3 | -0.2 | -6.3
CC[n+]1c(C)cc(C)n1-c1ccccc1 | -3.5 | 102.2* | 0.3 | -0.3
O=C(CN1CCCC1)OCCCC1CCCCC1 | 1.4 | 2.3 | 0.1 | -5.3
COc1ccccc1NC(=O)c1ccc(NC(=O)CN(C)Cc2ccccc2F)cc1 | 1.1 | 8.5 | 43.3* | 0.9
CN1C(=O)c2cc(NC(=O)c3ccccc3Cl)ccc2OC[C@@H]2O[C@H](CC(=O)O)CC[C@@H]21 | 2.0 | 0.0 | 0.0 | -0.2
CC(C)CC#Cc1cnc2c(c1)C(=O)N([C@H](C)CO)C[C@@H](C)[C@H](CN(C)C(=O)c1cnccn1)O2 | 2.1 | -2.2 | 0.0 | -4.9
CN(C)S(=O)(=O)c1cccc(NC(=S)N/N=C/c2cc(Br)ccc2O)c1 | -0.3 | -1.2 | 0.0 | 29.1*
COc1ccccc1C#Cc1cnc2c(c1)C(=O)N([C@H](C)CO)C[C@@H](C)[C@@H](CN(C)C(=O)CC1CC1)O2 | -1.2 | 1.0 | -0.5 | -5.5
CCOC(=O)CNc1nc(Oc2ccc(=O)n(C)n2)nc(N(CC)CC)n1 | 0.4 | -4.4 | -0.2 | -3.2
COc1ccc(NC(=O)Nc2ccccc2F)c(C)c1 | -0.3 | -0.8 | 0.2 | -1.6
Cc1ccc(CNC(=O)Nc2ccc(F)cc2)n1C | 3.9 | 1.8 | -0.2 | 0.5

Screening data (PubChem BioAssay)
